Measurements taken from PubChem BioAssay (NCI).
The panel holds about 83,000 compounds, 20% with a hit somewhere; the sample as a whole holds those more often.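 For each line, cells grew in 96-well plates with the test compound present at a single concentration for 48 hours.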 Values without a mark were called inactive. Activity calls are given as the source filed them. The calls were made as follows: active = growth percent below 10; inactive = the rest.

Legend:
Test in all cases: NCI-60 one-dose screen, 48 h (100 = growth as untreated, 0 = no growth, -100 = all killed)
Settings in all cases: 10 µM
[1] = test system: NCI-H23 lung
[2] = test system: NCI-H226 lung
[3] = test system: HOP-62 NSCLC
[4] = test system: NCI-H460 lung
[5] = test system: A549/ATCC NSCLC
[6] = test system: 786-0 renal
[7] = test system: COLO 205 colon
[8] = test system: DU-145 prostate
[9] = test system: K-562 leukemia
[10] = test system: MALME-3M melanoma
[11] = test system: MDA-MB-231 breast
[12] = test system: RXF 393 renal
[13] = test system: SF-268 CNS
[14] = test system: SF-295 CNS
[15] = test system: SF-539 CNS
[16] = test system: UACC-257 melanoma
[17] = test system: M14 melanoma
[18] = test system: HOP-92 NSCLC
[19] = test system: NCI-H522 lung

Row | SMILES | growth [1] | growth [2] | growth [3] [%] | growth [4] | growth [5] | growth [6] | growth [7] | growth [8] | growth [9] | growth [10] | growth [11] | growth [12] | growth [13] | growth [14] | growth [15] | growth [16] | growth [17] | growth [18] | growth [19]
1 | Nc1nc(-c2ccc(Cl)cc2)cc(-c2cc3ccccc3oc2=O)n1 | 92.5% | 88.9% | 84.7 | 101% | 103% | 95.7% | 100% | 106% | 114% | 80% | 93.9% | 112% | 104% | 89.1% | 117% | 132% | 95.3% | – | –
2 | COc1ccccc1-n1c(-c2csc(NC(C)=O)n2)n[nH]c1=S | 93.1% | 96.7% | – | 109% | 100% | 97.2% | 115% | 119% | 87.5% | 109% | 121% | 102% | 111% | – | 112% | 98.1% | 98% | 96% | 82.5%
3 | Cc1ccc(C2=NN(c3ccc(S(C)(=O)=O)cc3)C(=O)CC2)cc1 | -19.6% (active) | 77.6% | – | 12.8% | 36.6% | 38.3% | 4.23% (active) | 6.77% (active) | 11.7% | 45.5% | 47.8% | 15.4% | 55.2% | – | -7.93% (active) | 50.7% | 10.2% | 60.9% | -28.5% (active)
4 | COc1ccc(-c2nn(-c3cccc(Cl)c3)cc2-c2nc(N)[nH]c(=O)c2C#N)cc1 | 42.7% | 67.3% | – | 92.2% | 85.1% | 57.2% | 107% | 102% | 28.3% | 37.4% | 62.9% | 63.4% | 68.8% | 38.6% | 75.6% | 94% | 55.8% | 71.2% | 49.6%
5 | Cc1cc(O)ccc1C1=NN(c2ccc(S(C)(=O)=O)cc2)C(=O)CC1 | 32.9% | 93.3% | – | 73.1% | 72.2% | 84.1% | 65.8% | 92.2% | 20.6% | 52.7% | 74.8% | 81.2% | 80.3% | 32.1% | 73.8% | 93% | 49.2% | 92.8% | 2.39% (active)
6 | Cc1ccc(C(=O)C2C(=O)C3CCC2C3)cc1 (configuration not stated) | 94.4% | 99.2% | 99.6 | – | 102% | 104% | 100% | 121% | 102% | 121% | 107% | 109% | 108% | 101% | 106% | 94.1% | 111% | 98% | 101%
7 | CN(C)CCC1(c2ccccc2)CCN(C)C1=O (configuration not stated) | 103% | 95.7% | 96.9 | – | 105% | 109% | 105% | 107% | 95.2% | 94.8% | 114% | 96.1% | 99.9% | 104% | 103% | 104% | 108% | 123% | 86.4%
8 | C/C(=C/CCC(C)[C@@H]1CC[C@]2(C)C3=C(CC[C@@]12C)[C@@]1(C)CCC(=O)C(C)(C)[C@@H]1CC3)C(=O)O (some centres not stated) | -78.3% (active) | -47.3% (active) | – | -80.7% (active) | -56.2% (active) | -92% (active) | -91% (active) | -92.3% (active) | -16.1% (active) | -88.9% (active) | -76.8% (active) | -90.2% (active) | -92.2% (active) | -90.5% (active) | -76% (active) | -57.5% (active) | – | -93.3% (active) | -69% (active)
9 | COc1ccc(-c2nn(-c3cccc(Cl)c3)cc2-c2cc(-c3ccccc3)nc(N)n2)cc1 | 42.2% | 69.3% | – | 31.6% | 61.1% | 60.1% | 35.8% | 95.1% | -3.82% (active) | 52.1% | 35.1% | 56.2% | 65.7% | 55% | 89% | 81.1% | 52.6% | 69.2% | 45.8%
10 | O=[N+]([O-])c1ccc(NCSc2ccc(Cl)cc2)cc1 | 99.4% | 112% | 109 | – | 96.3% | 93.4% | 103% | 98.3% | 86.9% | – | 94.3% | 103% | 94.1% | 105% | 99.7% | 101% | 109% | 98.2% | 86.5%
11 | O=C1CCn2c1c(O)c1ccccc1c2=O | 99.5% | 101% | – | 105% | 100% | 105% | 123% | 114% | 130% | 124% | 115% | 111% | 114% | 97.2% | 113% | 99.8% | 107% | 95.4% | 112%
12 | Nc1cc(-c2ccc(Cl)cc2)nn1-c1nc2ccccc2nc1Cc1ccccc1 | 81.5% | 84.3% | 88.8 | – | 78% | 89.5% | 109% | – | – | 101% | 75.1% | 78.7% | – | – | 99.5% | 101% | 89.6% | – | 85.7%
13 | O[C@@H]1CO[C@H]2[C@@H]1OC[C@@H]2O | 109% | 109% | 107 | – | 96.9% | 109% | 119% | 108% | 124% | – | 92.5% | 125% | 108% | – | 106% | 103% | 103% | 108% | 111%
14 | COc1ccc(C(=O)N2C=Cc3ccccc3C2C#N)cc1 (configuration not stated) | 95.3% | 87.7% | 89.4 | – | 101% | 114% | 105% | 109% | 67.4% | 100% | 86.9% | 90% | 99.9% | 99.2% | 96.8% | 93.7% | 116% | 102% | 94.2%
15 | COc1ccc(-c2nn(-c3cccc(Cl)c3)cc2/C=C2\NC(=S)N(c3ccc(Cl)cc3)C2=O)cc1 | -7.88% (active) | -42.5% (active) | – | 11% | 18.8% | 46.6% | 36.9% | 21.4% | -12.2% (active) | 19.1% | 11.8% | -7.45% (active) | 38% | – | 75.3% | 1.55% (active) | 4.39% (active) | 29.3% | -37.7% (active)
16 | COC(=O)CC[C@@H](C)[C@H]1CC[C@H]2[C@@H]3CC[C@@H]4C[C@H](O)CC[C@]4(C)[C@H]3C[C@H](O)[C@]12C | 116% | 102% | 109 | 110% | 102% | 107% | 101% | 118% | 76.4% | – | 120% | 110% | 95.6% | 100% | 111% | 110% | 102% | – | –
17 | CC(=O)Nc1ccc(S(=O)(=O)c2ccnc3cc(Cl)ccc23)cc1 | 68.2% | 78.1% | 99.1 | – | 85.3% | 125% | 95.3% | 53.7% | 78.9% | 66.5% | 88.3% | 66.7% | 82.8% | 97.2% | 99.5% | 64.4% | 95.3% | 99.8% | 28.1%
18 | Fc1ccc(C(c2ccc(F)cc2)C(Cl)Cl)cc1 | 100% | 105% | 115 | – | 102% | 95.7% | 108% | 104% | 91.2% | – | 92.4% | 86.9% | 110% | 105% | 106% | 111% | 103% | – | 93.8%
